# Screens from PubChem BioAssay.
# The list is not random: actives were taken first. Their share in the collection is about 5.9%.
# Gal4-VP16 FLuc – Gal4-VP16 reporter inhibition counter-screen | Drosophila S2 Gal4-VP16 UAS-luciferase, luminescence, 20 h | AID 2546 | Potency, µM (doses to about 53.6 µM), usual class: inhibitors | 3.5% of 310,000 active;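 further: Gal4-VP16 expression switched on by copper sulfate through the metallothionein promoter; nearly all actives have a fitted effect of over 50% in size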
# GALK inhibitor – blocks human galactokinase activity. 0.007% of 270,000 active. Potency, µM (highest dose often 57.5 µM), most hits filed as inhibitors. Purified GALK, Kinase-Glo residual ATP luminescence. P51570. AID 1868
# Target sequence (P51570 whole entry, looked up): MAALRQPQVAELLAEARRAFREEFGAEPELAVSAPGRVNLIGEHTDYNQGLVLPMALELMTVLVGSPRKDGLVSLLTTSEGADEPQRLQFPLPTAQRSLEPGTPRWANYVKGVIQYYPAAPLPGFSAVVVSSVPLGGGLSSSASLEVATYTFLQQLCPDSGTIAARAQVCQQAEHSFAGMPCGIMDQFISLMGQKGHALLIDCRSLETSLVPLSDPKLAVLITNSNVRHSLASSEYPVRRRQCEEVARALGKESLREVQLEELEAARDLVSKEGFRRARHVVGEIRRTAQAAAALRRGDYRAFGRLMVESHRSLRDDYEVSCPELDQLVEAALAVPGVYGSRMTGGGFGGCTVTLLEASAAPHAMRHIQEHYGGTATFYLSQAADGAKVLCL
#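 Luminescence from leftover ATP (Ultra-Glo luciferase/luciferin) served as read-out after a 1 h room-temperature reaction of 5 nM GALK with 35 uM ATP and 100 uM galactose.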
# FBPA coupling cs – coupling enzyme interference in Giardia aldolase counter-screen; 0.67% of 290,000 active; coupling enzyme system counterscreen, AmpLite Red fluorescence; AID 2472; activity change, negative = inhibition, % at 58.2 µM, hits read low; in the data active means activity change below about -30%
#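 First, compound is pin-transferred into glyceraldehyde-3-phosphate coupling-enzyme reagent at 57.5 uM final and held 10 min at RT. Next, substrate, coupling system and AmpLite Red are added. After 20 min RT, fluorescence (525/598 nm) is read.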
# TrxR1 substrate – rat thioredoxin reductase 1 substrate activity | O89049 | purified TrxR1 substrate turnover, NADPH consumption readout | Potency, µM (doses to about 114 µM) | 0.01% of 390,000 active; further: nearly all actives have a fitted effect of over 50% in size
#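 Rat TrxR1, dispensed at 90 nM, was prereduced with 400 uM NADPH (final) for 5 min at ~22 deg C, then incubated with compound 15 min before 400 uM selenite. A first-read NADPH fluorescence drop versus no-compound background flagged substrates.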
# RORgamma inh – blocks mouse ROR gamma transcriptional activity; Potency, µM (doses to about 53.6 µM), most hits filed as inhibitors; 5.4% of 310,000 active; Drosophila S2 Gal4-RORgamma UAS-luciferase reporter, 20 h; P51450; further: nearly all actives have a fitted effect of over 60% in size
#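 Compounds are pin-transferred onto Drosophila Schneider cells expressing a copper-inducible Gal4–ROR gamma transactivation domain fusion. After 1 hr, copper sulfate is added to 700 uM final; luciferase is read 20 hr later.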
# rTrxR1 inhibitor – blocks rat thioredoxin reductase 1 | O89049 | 1% of 390,000 active | AID 588453 | Potency, µM (series often up to 114 µM), usual class: inhibitors | recombinant rTrxR1, NADPH fluorescence consumption, selenite substrate; further: nearly all actives have a fitted effect of over 65% in size
#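 Rat TrxR1 (90 nM in the dispensed reagent) was pre-reduced with 400 uM NADPH for 5 min at room temperature, then incubated with compound for 15 min. After 400 uM selenite was added, NADPH fluorescence (Ex 340/Em 450 nm) was followed for 8 min.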
# Hits are given with their value; – = inactive; ? = inconclusive; · = no result shown; [ ] = remark or other dose. Unless noted, the call rests on the fitted dose curve; in most records, active means well fitted curve in the direction sought with a large enough effect; inconclusive means small, poorly fitted or top-dose-only effect, or another doubt; inactive means no such curve, though single readings can be large; an effect the other way counts as inactive or inconclusive.
SMILES,Gal4-VP16 FLuc,GALK inhibitor,FBPA coupling cs,TrxR1 substrate,RORgamma inh,rTrxR1 inhibitor
c1ccc(-c2ccc(-c3cnc4n3CCCCC4)cc2)cc1,11µM,–,–,–,6.3µM,–
CCc1ccccc1NC(=O)C1CCN(S(=O)(=O)c2ccccc2)CC1,·,·,·,–,·,–
CC1C/C(=C/c2cccn2C)C(=O)/C(=C/c2cccn2C)C1 (stereo unspecified),?,–,–,–,13µM,?
CCOc1ccc(NC(=O)c2nc(S(=O)(=O)Cc3ccccc3C)ncc2Cl)cc1,·,·,·,–,·,14µM
CCOC(=O)c1c(C)oc2c(CN3CCN(C)CC3)c(Br)c(OC)c(O)c12,18µM,–,–,–,?,?
COc1cccc(CN2CCN(Cc3cccc4c3OCO4)CC2CCO)c1 (stereo unspecified),7.9µM,–,–,–[11.4 µM],7.1µM,–[11.4 µM]
C/C(=N\NC(=S)NCCc1ccccc1)c1ccc(C)cc1,5µM,–,–,–,2.8µM,–
Cc1cccc2nc(CSc3nc4cc([N+](=O)[O-])ccc4s3)cn12,?,–,–,–,20µM,–
Cc1cc(C)c(C)c(N=Nc2nc3ccccc3n2C)c1C,5.62µM,–,–,–,2.24µM,–
O=C(O)c1cccc(S(=O)(=O)Nc2ccc3c(c2)CCC3)c1,10µM,–,–,–,?,–
CN1CCC2(CC1)C1CN(C)CC=C1C(C#N)=C(N)C2(C#N)C#N (stereo unspecified),–,–,–,–,–,–
COCc1cc(=O)[nH]c(Nc2nc(C)c3ccccc3n2)n1,?,–,–,–,–,–
CCc1ccc(OCCCC(=O)Nc2ccc(N3CCCCC3)cc2)cc1,–,–,–,–,–,–
COc1cc(-c2cc(C(=O)Nc3c(Cl)cc(Cl)cc3Cl)c3ccccc3n2)cc(OC)c1OC,–,–,–,–,–,–
Cc1ccc(S(=O)(=O)N2CCN(S(=O)(=O)c3ccccc3Br)CC2)cc1,·,·,·,–,·,–
S=C(Nc1ccccc1)NC1CCN(Cc2ccccc2)CC1,–,–,–,–,–,–
[N-]=C=C1C(=S)NC(=O)[C@H]([n+]2ccccc2)[C@H]1c1ccc(Cl)cc1,–,–,–,–,–,?
c1ccc(Nc2ncnc3sc4c(c23)CCC4)cc1,–,–,–,–,–,–
CC(=O)c1ccc(-n2c(CCC(=O)O)ccc2-c2ccccc2)cc1,–,–,–,–,–,?
Cc1nc2cc(NS(=O)(=O)c3c(C)c(C)cc(C)c3C)ccc2s1,11µM,–,–,–,?,–
CC(C)(C)NS(=O)(=O)c1ccc(OCC(=O)NCCC2=CCCCC2)cc1,–,–,–,–,–,–
O=C(O)c1cccnc1Cl,–,·,–,–,–,–
CC(C)Oc1ccc(/C=C(/NC(=O)c2ccccc2)C(=O)NCCC(=O)O)cc1,–,–,–,–,11µM,–
CN1CCC2(CC1)N=C(c1ccc(F)cc1)C(=S)N2C(=O)c1ccc(C(C)(C)C)cc1,?,–,–,–,13µM,?
S=C(NCCNC(=S)Nc1ccccc1)Nc1ccccc1,–,–,–,–,–[1.91 µM],–[2.29 µM]
SMILES,Gal4-VP16 FLuc,GALK inhibitor,FBPA coupling cs,TrxR1 substrate,RORgamma inh,rTrxR1 inhibitor
CCOc1ccc(C(=O)NCCCN(CC)CC)cc1,–,–,–,–,–,–
O=C(Nc1ccccc1N1CCN(C(=O)c2ccccc2)CC1)c1ccc([N+](=O)[O-])o1,?,–,–,–,5.6µM,–
Cc1ccc2sc(NC(=O)CSc3nc(C)cc(C)c3C#N)nc2c1,?,–,–,–,0.708µM,–
C(=C\c1ccccc1)/C=N/Nc1nc2ccccc2s1,?,–,–,–,7.9µM,–
CC(NC(=S)NC1CCCCC1)c1ccc(C(C)(C)C)cc1 (stereo unspecified),2µM,–,–,–,1.6µM,–
CCC1=NN(C(=O)COc2ccccc2C)C(O)(c2ccncc2)C1 (stereo unspecified),?,–,–,–,4µM,–
COc1ccc2cc(/C=C3\SC(=S)NC3=O)c(N3CCOCC3)nc2c1,?,–,–,–,?,–
CC(C)(C)C(=O)Nc1ccc(C(=O)NCc2cccnc2)cc1,–,–,–,–,–,–
CCC(=O)Nc1cccc(C(=O)/C=C/c2ccccc2)c1,?,–,–,–,16µM,?
COc1ccc(N2C(=O)CC(N3CCN(Cc4ccc5c(c4)OCO5)CC3)C2=O)cc1 (stereo unspecified),–,–,–,–,–,–
COc1cc(SC)ccc1C(=O)Nc1ccc(Br)cn1,7.9µM,–,–,–,2µM,–
CNC(=O)NC(=O)COC(=O)CCCSc1nc2ccccc2s1,?,–,–,–,?,–
CCOC(=O)c1ccc(NC(=O)c2cc(C)nc3ccccc23)cc1,–,–,–,–,?,–
CCOC(=O)c1sc(NC(=S)NC(=O)c2ccccc2)c(C(=O)OCC)c1C,?,–,–,–,2.2µM,–
COc1cccc2[nH]c3c(N4CCc5ccccc5C4)ncnc3c12,–,–,–,–,–,–
CC(C)n1c(N2CCN(CC(=O)Nc3ccc4c(c3)OCCO4)CC2)nc2ccccc21,–,–,–,–,–,–
COC(=O)C1=C(C(=O)OC)[C@]2([C@@H]3CC=CCN[C@@H](Cc4ccccc4)C(=O)N3Cc3ccccc3)C=C[C@H]1O2,·,·,·,–,·,–
COc1cc(-c2nnc(-c3cc(-c4ccccc4)nc4ccccc34)o2)cc(OC)c1OC,·,·,·,–,·,–
O=C(COCc1cc(-c2ccco2)on1)Nc1cc(Cl)ccc1O,·,·,·,–,·,–
CC(=O)c1ccc2c(c1)C1C=CCC1C(c1ccncc1)N2 (stereo unspecified),–,–,-31.9,–,–,?
O=C(COC(=O)/C=C/c1ccco1)Nc1ncc(Cl)cc1Cl,?,–,–,–,–,50.1µM
Cc1ccc(S(=O)(=O)NC(=O)NC2CCCCC2)cc1,–,·,·,·,–,·
Cc1cc(-c2nnc(CCC(=O)N(C)Cc3ccsc3)o2)no1,–,–,–,–,–,–
CCC1CCCCN1CCCNC(=O)CS(=O)Cc1nc(-c2ccc(OC)c(OC)c2)oc1C (stereo unspecified),–,–,·,–,–,–
C=CCC(Nc1ccccc1)C12C=CC(O1)C(C(=O)OC)=C2C(=O)OC (stereo unspecified),6.3µM,–,–,–,5.6µM,7.9µM
SMILES,Gal4-VP16 FLuc,GALK inhibitor,FBPA coupling cs,TrxR1 substrate,RORgamma inh,rTrxR1 inhibitor
COc1ccc(-n2c(=O)cnc3cnc(Oc4cccc(Cl)c4)nc32)cc1,–,·,–,·,–,·
Cn1nnc(NC(=O)c2ccccc2)n1,–,–,–,–,?,–
COC(=O)/C=C1\C(=O)N(c2nc3ccc(OC)cc3s2)C(=S)N1c1ccc(F)cc1,–[0.365 µM],–,–,·,?,·
COC(=O)c1nc(NC(=S)NC(=O)c2cccs2)sc1C,4.5µM,–,·,–,4µM,–
O=S(=O)(NCCc1ccc2c(c1)OCCO2)c1cccs1,–,–,–,–,?,–
Cc1oc2ncnc(N3CCCCC3)c2c1C(=O)Nc1cccc(F)c1,·,·,·,–,·,–
O=C(Nc1ccc2ccccc2c1)N1CCN(c2ncccc2C(F)(F)F)CC1,–,–,-50,–,–,–
